Pol beta inh: inhibitors of human DNA polymerase beta; P06746; Pol beta primer extension/strand displacement, fluorescence kinetic; Potency, µM (titrated, usually from 114 µM), for inactives: at the highest dose activity change, negative = inhibition, hits mostly inhibitors; hit rate 1.3% among 340,000; AID 485314; further: on the % scale 0 is the no-effect control and ±100 the full control effect
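10 nM enzyme + cpd, 15 min RT; start with substrate 50 nM final; read 0 min and after 10 min RT. Corrected, normalized data; 4-parameter Hill curve fit.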
FEN1 inh-1: inhibitors of human flap endonuclease 1. Potency, µM (highest dose often 114 µM), for inactives: at the top dose activity change, negative = inhibition, most hits filed as inhibitors. AID 588795. Recombinant FEN1 flap cleavage, fluorescence, 15 min. P39748. hit rate 0.35% among 390,000; further: on the % scale 0 is the no-effect control and ±100 the full control effect; nearly all actives have a fitted effect of over 65% in size
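In this screen, 50 nM flap DNA substrate was added to 10 nM FEN1 pretreated with compound for 15 min at room temperature; cleavage was followed with reads at 0 and 15 min, and Hill fitting gave concentration–response parameters.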
WRN helicase inh: blocks human WRN helicase; Q14191; WRN helicase unwinding, fluorescent forked duplex, kinetic; Potency, µM (top dose mostly 114 µM), without a hit: at the top dose activity change, negative = inhibition, most hits filed as inhibitors; hit rate 0.46% among 360,000; further: on the % scale 0 is the no-effect control and ±100 the full control effect; nearly all actives have a fitted effect of over 55% in size
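WRN at 20 nM final preincubated with compound 15 min at room temperature; reaction started with 100 nM fluorophore/quencher forked duplex oligonucleotide and 2 mM ATP final. Unwinding followed kinetically by red fluorescence (ex 525, em 598 nm).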
POLI inh: inhibitors of human DNA polymerase iota; hit rate 1% among 390,000; Q9UNA4; Potency, µM (titrated, usually from 115 µM), for inactives: at the highest dose activity, negative = inhibition, actives largely listed as inhibitors; Pol iota fluorescent replication assay, 10 min
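Pol iota at 10 nM preincubated 15 min with compounds at room temperature; reaction started with fluorescent substrate, 50 nM final. Fluorescence read kinetically at 0 and 10 min; buffer-only wells as negative control.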
Pol kappa inh-1: inhibitors of human DNA polymerase kappa | Q9UBT6 | purified Pol kappa, fluorescent DNA synthesis assay, 10 min | Potency, µM (doses to about 107 µM), without a hit: top-dose activity, negative = inhibition, most hits filed as inhibitors | hit rate 0.53% among 400,000; further: on the % scale 0 is the no-effect control and ±100 the full control effect
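Inhibition of 10 nM Pol kappa is measured by a fluorescent read-out at 0 and 10 min following addition of 50 nM substrate (final), with a 15-min room-temperature compound preincubation.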
Pol eta inh-1: DNA polymerase eta (human) inhibition. Q9Y253. recombinant Pol eta, fluorescent DNA replication assay. Potency, µM (series often up to 114 µM), for inactives: top-dose activity change, negative = inhibition, most hits filed as inhibitors. hit rate 1.2% among 390,000. AID 588591; further: on the % scale 0 is the no-effect control and ±100 the full control effect
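Fluorescent replication assay: 50 nM final substrate added after a 15 min room-temperature compound preincubation with 10 nM enzyme. Signal taken at 0 min and again at 10 min.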
Pol kappa inh-2: confirmation of human DNA polymerase kappa inhibitors; shares compounds with Pol eta inh-1; purified Pol-kappa, fluorescent strand-displacement substrate; Potency, µM, usual class: inhibitors; hit rate 76% among 920
Pol eta inh-2: confirmation of human DNA polymerase eta inhibitors | Pol eta primer extension, TAMRA/BHQ fluorescence, 10 min | hit rate 64% among 2,600 | shares compounds with Pol eta inh-1 | AID 720502 | Potency, µM, hits mostly inhibitors
FEN1 inh-2: confirmation of human FEN1 inhibitors; shares compounds with FEN1 inh-1; FEN1 flap cleavage, TAMRA/BHQ2 fluorogenic DNA substrate; Potency, µM, actives largely listed as inhibitors; hit rate 79% among 880; AID 720498; further: nearly all actives have a fitted effect of over 60% in size
Active calls of the source: *; ? = inconclusive; . = not tested or not shown; [ ] = another dose, or the depositor's remark. Compounds with a hit are over-represented: about 2.4% of the library has one in this group of screens. The call rests on the fitted dose curve; in most records, active means well fitted curve in the direction sought with a large enough effect; inconclusive means small, poorly fitted or top-dose-only effect, or another doubt; inactive means no such curve, though single readings can be large; an effect the other way counts as inactive or inconclusive. Potency means the concentration at half of the fitted maximal effect.

SMILES | Pol beta inh | FEN1 inh-1 | WRN helicase inh | POLI inh | Pol kappa inh-1 | Pol eta inh-1 | Pol eta inh-2 | FEN1 inh-2 | others
CC(=O)c1cccc(-c2ccc3c(=O)[nH]c(Nc4ccccc4)cc3c2)c1 | . | 1% | -19%[57.1 µM] | ? | ? | 20µM* | 76* | .
COC(=O)/C=C1\SC(=Nc2ccccc2)NC1=O | 21% | 14% | 9% | 12% | -13% | -3% | . | .
COc1ccc(CNC(=O)c2cc3c(=O)n(C)c4ccccc4c3n2C)c(OC)c1 | -3% | -7% | . | 25% | -9% | -19% | . | .
COc1ccc(-c2nc(CCNC(=O)c3c(F)cccc3Cl)cs2)cc1 | 7% | -11% | . | 8% | -4%[60.1 µM] | -22% | . | .
CC(=O)c1sc2nc(CSc3nnnn3-c3ccccc3)[nH]c(=O)c2c1C | 13µM* | 79µM* | 28µM* | 11µM* | ? | 10µM* | 67* | ?
CC(=O)N(\C=C/C=C/C=C1\Sc2ccccc2C1=O)c1ccccc1 | 20µM* | ? | ? | ? | 25µM* | 79µM* | ? | ? | Pol kappa inh-2=75*
O=C(COC(=O)c1ccc([N+](=O)[O-])s1)NCc1ccc(F)cc1 | ? | -10% | -5%[11.6 µM] | ? | -27% | 79µM* | ? | 6.7*
CC(C)C[C@@H](NC(=O)[C@@H](Cc1ccccc1)NC(=O)c1cnccn1)B(O)O | . | . | . | . | -5%[19.4 µM] | . | . | .
Nc1ccc(Br)c2cccnc12 | 20% | ? | -15% | ? | 2% | ? | ? | 67*
O=C(Cn1nc2c(cc1=O)CCCC2)Nc1ccccc1C(F)(F)F | 15% | -3% | . | 8% | -3%[60.1 µM] | -14% | . | .
O=C(COc1ccccc1C(=O)Nc1ccccc1)Nc1ccccc1F | . | 2% | . | ? | -9% | . | . | .
O=C(CC1N=C2c3ccccc3N=C(SCc3ccccc3Cl)N2C1=O)NCc1cccs1 (stereo not drawn) | -10% | -13% | . | 24% | -12%[60.1 µM] | -11% | . | .
O=C(NCc1ccccn1)c1ccc(Cn2c(=S)[nH]c3ccc(Br)cc3c2=O)cc1 | -25% | -7% | -12% | 180% | -2% | -7% | . | .
NC1=NC(=O)/C(=C/c2cccs2)S1 | -23% | 3% | -11% | 6% | -2% | -4% | . | .
Cc1ccc2c(/C=C/c3c[nH]c4ccccc34)ccnc2c1C | . | ? | . | 40% | 0% | . | . | .
CN=c1scc(C)n1/N=C/c1ccc(O)c(O)c1O | 5µM* | 79µM* | 20µM* | 7.9µM* | 13µM* | 3.5µM* | 54* | 34*
CSC1=NSC2=NC(=O)/C(=C/c3coc4ccccc4c3=O)C(=N)N12 | 40µM* | 79µM* | 35µM* | -13% | ? | 14µM* | . | . | Pol kappa inh-2=67*
CCn1c(SCC(=O)c2ccc(O)c(O)c2)nnc1-c1ccc(C)cc1 | -46% | -5% | 13µM* | -51% | 28µM* | 10µM* | 60* | . | Pol kappa inh-2=?
CN(C)C1(CN=Cc2cc(Cl)cc([N+](=O)[O-])c2O)CCCCC1 | 14µM* | -20% | -13% | ? | ? | ? | ? | .
O=C1CN(C(=O)COC(=O)c2ccc([N+](=O)[O-])s2)c2ccccc2N1 | . | ? | -1% | ? | -11% | 22µM* | ? | 7.6*
Cc1cccc(C)c1NC(=O)CN1C(=O)S/C(=C\c2cccn2C)C1=O | 29% | -1% | -9% | 0% | -18% | 0% | . | .
CCOc1cccc(C2C=C(c3ccc4c(c3)OCO4)NC(c3ccccc3Cl)N2)c1O (stereo not drawn) | . | -20% | . | -17% | -9% | . | . | .
COc1ccccc1N1C(=N)S/C(=C\c2ccc(-c3ccccc3C(=O)O)o2)C1=O | 79µM* | 45µM* | 28µM* | 20µM* | 50µM* | 14µM* | 30* | ? | Pol kappa inh-2=19*
CC(C)(C)[C@H]1CCC(=O)N(CCSc2ccc(Br)cc2)CC1 | . | -15% | . | ? | -17% | . | . | .
O=c1[nH]c2ccc(S(=O)(=O)N3CCN(S(=O)(=O)c4c(F)cccc4F)CC3)cc2[nH]c1=O | . | . | . | . | . | . | . | ? | Pol kappa inh-2=53*
SMILES | Pol beta inh | FEN1 inh-1 | WRN helicase inh | POLI inh | Pol kappa inh-1 | Pol eta inh-1 | Pol eta inh-2 | FEN1 inh-2 | others
Cc1csc(N/N=C/c2ccc(O)c([N+](=O)[O-])c2)n1 | 25µM* | 79µM* | ? | 13µM* | 22µM* | 7.1µM* | 38* | 67*
COCCn1c(CCC(=O)O)ccc1-c1cccs1 | 16% | 12% | -9% | -15% | -12% | 3% | . | .
O=C(Nc1nnc(S(=O)(=O)N2CCCc3ccccc32)s1)c1ccc(Cl)cc1 | 12% | 0% | . | 17% | 3% | ? | . | . | Pol kappa inh-2=?
O=C(O)/C=C/C(=O)Nc1ccc(C2(c3ccc(NC(=O)/C=C/C(=O)O)cc3)c3ccccc3-c3ccccc32)cc1 | 50µM* | 11% | -16%[11.6 µM] | ? | -12% | 50µM* | ? | .
O=C(N/N=C/c1ccc(O)c(Br)c1)c1cc2c(ccc3ccccc32)o1 | 0% | 15% | -4% | 1% | -15% | 6% | . | .
O=C(CSc1nnc(-c2ccncc2)n1-c1ccccc1)Nc1ccc(C(=O)O)cc1 | 9% | -3% | 0% | 7% | -10% | -3% | . | .
CC1CCN(C(=O)COC(=O)c2ccc([N+](=O)[O-])o2)CC1 | . | ? | -10%[11.6 µM] | 50µM* | -6% | 50µM* | ? | 6*
O=C1NC(=S)S/C1=C\c1cc(Cl)cc(Cl)c1O | . | ? | 35µM* | 32µM* | ? | 35µM* | . | 85* | Pol kappa inh-2=24*
C=CCOc1ccc(Br)cc1/C=C1/SC(=Nc2ccc(C(=O)O)cc2)NC1=O | ? | 25µM* | -11%[11.6 µM] | ? | -18% | 20µM* | 85* | ?

Screening results deposited in PubChem by National Center for Advancing Translational Sciences (NCATS).
